Measured values taken from the supplement of paper PMC11732987, “Enantioselective OTUD7B fragment discovery through chemoproteomics screening and high-throughput optimisation” (Communications Chemistry, 2025).

Columns and labels:
Test in all cases: log2 ratio of Biotin-Ahx-Ub-VS probe labelling (fragment/DMSO); higher = less target engagement (more negative = stronger competition), active = hit call of the paper (q ≤ 0.05, log2 ratio ≤ -1)
Settings in all cases: compound concentration: 200 uM; treatment time: 3 h
ALG13 = biological target: T1, ALG13 (UniProt Q9NP73)
T1 sequence (whole entry): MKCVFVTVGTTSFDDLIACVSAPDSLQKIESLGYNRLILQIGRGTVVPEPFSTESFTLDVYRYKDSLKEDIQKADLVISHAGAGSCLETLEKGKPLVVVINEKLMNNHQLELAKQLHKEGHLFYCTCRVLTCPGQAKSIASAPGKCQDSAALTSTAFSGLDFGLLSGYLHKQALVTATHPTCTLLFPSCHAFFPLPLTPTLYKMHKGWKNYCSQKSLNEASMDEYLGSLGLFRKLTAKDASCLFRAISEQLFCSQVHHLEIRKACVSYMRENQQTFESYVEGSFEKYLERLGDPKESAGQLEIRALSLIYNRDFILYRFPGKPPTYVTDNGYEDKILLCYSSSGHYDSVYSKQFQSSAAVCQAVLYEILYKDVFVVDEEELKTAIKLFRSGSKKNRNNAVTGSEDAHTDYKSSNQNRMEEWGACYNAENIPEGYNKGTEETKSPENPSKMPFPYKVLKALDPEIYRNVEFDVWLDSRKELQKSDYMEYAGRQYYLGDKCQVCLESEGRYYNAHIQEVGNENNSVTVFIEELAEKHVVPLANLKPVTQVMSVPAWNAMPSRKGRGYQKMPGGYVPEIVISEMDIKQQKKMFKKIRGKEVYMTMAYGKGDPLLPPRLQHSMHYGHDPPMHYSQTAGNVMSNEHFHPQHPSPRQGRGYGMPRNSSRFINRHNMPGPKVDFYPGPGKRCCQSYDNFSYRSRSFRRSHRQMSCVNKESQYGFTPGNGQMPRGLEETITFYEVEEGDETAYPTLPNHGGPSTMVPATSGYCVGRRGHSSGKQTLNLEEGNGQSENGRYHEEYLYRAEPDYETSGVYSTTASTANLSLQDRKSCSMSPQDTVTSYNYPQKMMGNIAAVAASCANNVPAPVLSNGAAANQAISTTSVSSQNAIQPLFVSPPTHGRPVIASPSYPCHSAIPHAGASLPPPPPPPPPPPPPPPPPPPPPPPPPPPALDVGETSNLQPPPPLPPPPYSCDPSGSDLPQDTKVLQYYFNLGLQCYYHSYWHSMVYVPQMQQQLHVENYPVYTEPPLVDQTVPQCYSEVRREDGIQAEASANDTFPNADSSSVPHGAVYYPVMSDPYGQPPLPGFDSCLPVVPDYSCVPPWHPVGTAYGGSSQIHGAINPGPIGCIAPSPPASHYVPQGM
In short: (§1)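 HEK293T lysate (495 µg per sample, in Tris/CHAPS/IGEPAL buffer with protease inhibitors) was exposed in triplicate for 3 h to fragment at 200 µM or to vehicle, then to Biotin-Ahx-Ub-VS at 0.5 µM final for 1 h. Labelled DUBs were enriched on NeutrAvidin, digested with LysC and trypsin, and analysed by diaPASEF LC-MS/MS. Spectronaut label-free quantities were normalised to the global median, and values are average log2 ratios of fragment over vehicle from an unpaired t-test. Only proteins with ≥2 unique peptides were used.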

ATXN3 = ATXN3 (UniProt P54252)
In short: as §1

BAP1 = biological target: T2, BAP1 (UniProt Q92560)
T2 sequence (whole entry): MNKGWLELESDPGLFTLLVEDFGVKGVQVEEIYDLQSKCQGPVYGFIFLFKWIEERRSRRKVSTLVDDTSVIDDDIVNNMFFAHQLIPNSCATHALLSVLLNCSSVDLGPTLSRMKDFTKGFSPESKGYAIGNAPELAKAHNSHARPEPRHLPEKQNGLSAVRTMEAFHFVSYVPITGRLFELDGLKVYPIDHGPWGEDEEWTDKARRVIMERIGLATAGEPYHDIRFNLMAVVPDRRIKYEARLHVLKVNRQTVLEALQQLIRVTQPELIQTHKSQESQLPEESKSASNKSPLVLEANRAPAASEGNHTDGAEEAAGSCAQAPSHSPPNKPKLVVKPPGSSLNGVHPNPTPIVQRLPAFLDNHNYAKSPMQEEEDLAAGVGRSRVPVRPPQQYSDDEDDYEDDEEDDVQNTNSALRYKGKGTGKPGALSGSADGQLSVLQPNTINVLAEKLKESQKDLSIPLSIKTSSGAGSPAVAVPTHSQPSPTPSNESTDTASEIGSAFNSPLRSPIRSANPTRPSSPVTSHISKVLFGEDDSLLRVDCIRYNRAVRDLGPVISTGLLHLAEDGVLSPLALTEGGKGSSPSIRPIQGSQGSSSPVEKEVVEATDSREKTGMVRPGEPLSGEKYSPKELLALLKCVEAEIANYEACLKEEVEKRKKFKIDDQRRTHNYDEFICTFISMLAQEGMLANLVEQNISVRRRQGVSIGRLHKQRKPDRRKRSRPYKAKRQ
In short: as §1

EIF3F = EIF3F (UniProt O00303)
In short: as §1

EIF3H = EIF3H (UniProt O15372)
In short: as §1

FAM105A = biological target: T3, FAM105A (UniProt Q9NUU6)
T3 sequence (whole entry): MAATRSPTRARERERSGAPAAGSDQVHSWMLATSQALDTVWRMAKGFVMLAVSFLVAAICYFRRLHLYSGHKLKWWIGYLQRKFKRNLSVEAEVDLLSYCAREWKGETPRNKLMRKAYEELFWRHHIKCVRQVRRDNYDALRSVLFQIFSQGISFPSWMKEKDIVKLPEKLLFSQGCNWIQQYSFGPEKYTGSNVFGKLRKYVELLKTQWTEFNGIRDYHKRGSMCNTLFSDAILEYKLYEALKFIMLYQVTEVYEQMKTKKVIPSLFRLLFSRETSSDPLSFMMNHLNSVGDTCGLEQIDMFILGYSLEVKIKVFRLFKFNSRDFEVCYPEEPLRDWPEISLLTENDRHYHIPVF
In short: as §1

OTUB1 = OTUB1 (UniProt Q96FW1)
In short: as §1

OTUD4 = biological target: T4, OTUD4 (UniProt Q01804)
T4 sequence (whole entry): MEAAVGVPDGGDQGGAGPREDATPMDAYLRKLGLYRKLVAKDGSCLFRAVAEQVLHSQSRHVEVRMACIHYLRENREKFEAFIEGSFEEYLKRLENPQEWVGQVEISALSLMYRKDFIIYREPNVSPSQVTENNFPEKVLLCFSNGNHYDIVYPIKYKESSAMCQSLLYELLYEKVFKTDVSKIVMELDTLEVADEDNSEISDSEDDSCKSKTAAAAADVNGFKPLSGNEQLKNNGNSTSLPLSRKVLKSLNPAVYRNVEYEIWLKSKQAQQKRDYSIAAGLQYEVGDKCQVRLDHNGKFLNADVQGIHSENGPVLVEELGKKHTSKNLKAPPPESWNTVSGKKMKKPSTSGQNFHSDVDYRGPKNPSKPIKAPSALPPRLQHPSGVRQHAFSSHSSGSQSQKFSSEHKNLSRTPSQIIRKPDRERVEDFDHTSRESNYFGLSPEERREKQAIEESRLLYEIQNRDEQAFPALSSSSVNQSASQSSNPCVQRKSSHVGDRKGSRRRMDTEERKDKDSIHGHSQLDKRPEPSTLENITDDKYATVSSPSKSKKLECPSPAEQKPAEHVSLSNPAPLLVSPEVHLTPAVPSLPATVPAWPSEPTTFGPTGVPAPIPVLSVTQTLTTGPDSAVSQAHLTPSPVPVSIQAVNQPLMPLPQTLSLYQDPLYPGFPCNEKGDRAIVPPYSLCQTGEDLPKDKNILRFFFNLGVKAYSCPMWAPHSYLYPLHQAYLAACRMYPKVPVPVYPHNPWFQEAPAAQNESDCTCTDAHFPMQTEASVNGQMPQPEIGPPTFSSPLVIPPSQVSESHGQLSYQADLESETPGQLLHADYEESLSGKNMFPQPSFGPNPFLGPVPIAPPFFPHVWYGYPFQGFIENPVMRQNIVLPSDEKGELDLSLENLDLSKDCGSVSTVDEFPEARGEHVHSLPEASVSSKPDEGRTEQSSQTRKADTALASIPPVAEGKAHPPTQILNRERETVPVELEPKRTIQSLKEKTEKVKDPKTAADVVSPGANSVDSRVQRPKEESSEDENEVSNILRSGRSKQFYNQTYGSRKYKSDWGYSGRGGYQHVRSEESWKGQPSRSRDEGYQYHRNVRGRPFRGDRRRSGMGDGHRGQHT
In short: as §1

OTUD5 = biological target: T5, OTUD5 (UniProt Q96G74)
T5 sequence (whole entry): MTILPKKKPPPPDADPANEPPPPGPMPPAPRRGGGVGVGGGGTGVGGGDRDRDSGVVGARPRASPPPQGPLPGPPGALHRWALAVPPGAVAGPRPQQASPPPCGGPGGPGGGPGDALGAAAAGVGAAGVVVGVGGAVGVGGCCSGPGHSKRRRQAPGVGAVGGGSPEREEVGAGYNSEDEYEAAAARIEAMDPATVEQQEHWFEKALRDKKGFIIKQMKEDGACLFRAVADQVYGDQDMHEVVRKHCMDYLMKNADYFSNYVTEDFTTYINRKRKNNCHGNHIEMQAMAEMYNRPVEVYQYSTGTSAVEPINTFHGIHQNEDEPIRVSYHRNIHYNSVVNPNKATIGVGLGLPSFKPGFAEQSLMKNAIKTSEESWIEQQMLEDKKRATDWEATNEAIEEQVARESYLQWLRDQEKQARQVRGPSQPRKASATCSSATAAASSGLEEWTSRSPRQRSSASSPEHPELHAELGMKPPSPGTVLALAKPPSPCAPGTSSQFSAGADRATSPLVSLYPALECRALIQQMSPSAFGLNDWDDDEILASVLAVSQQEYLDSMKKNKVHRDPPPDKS
In short: as §1

Measured: log2 ratio of Biotin-Ahx-Ub-VS probe labelling

Chain of OTUB1 (Q96FW1 whole entry): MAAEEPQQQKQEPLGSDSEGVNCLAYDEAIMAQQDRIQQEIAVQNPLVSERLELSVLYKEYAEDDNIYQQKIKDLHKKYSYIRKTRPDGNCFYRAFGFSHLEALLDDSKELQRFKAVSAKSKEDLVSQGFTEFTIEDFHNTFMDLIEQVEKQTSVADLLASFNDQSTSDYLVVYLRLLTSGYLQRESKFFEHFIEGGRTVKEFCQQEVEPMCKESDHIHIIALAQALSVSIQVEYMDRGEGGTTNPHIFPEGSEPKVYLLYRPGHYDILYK
Chain of EIF3F (O00303 whole entry): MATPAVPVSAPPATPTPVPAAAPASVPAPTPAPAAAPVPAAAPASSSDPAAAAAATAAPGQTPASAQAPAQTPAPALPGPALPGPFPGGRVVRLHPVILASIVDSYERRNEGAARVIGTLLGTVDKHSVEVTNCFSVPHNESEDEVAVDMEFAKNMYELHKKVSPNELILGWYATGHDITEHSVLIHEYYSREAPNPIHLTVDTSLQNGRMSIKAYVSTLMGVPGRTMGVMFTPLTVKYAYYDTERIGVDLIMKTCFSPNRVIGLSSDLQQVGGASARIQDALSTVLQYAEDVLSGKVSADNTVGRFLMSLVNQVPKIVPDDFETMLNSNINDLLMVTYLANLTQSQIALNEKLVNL
Chain of EIF3H (O15372 whole entry): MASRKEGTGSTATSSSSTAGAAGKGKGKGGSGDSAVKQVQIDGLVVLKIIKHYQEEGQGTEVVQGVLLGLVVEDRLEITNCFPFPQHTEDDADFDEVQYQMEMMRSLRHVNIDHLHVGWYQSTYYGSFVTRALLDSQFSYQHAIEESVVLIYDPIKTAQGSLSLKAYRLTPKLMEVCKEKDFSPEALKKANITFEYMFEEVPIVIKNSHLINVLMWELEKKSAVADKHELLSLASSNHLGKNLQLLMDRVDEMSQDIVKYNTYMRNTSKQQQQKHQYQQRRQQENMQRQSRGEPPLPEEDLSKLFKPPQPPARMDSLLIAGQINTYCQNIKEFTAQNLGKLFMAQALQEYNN
Chain of ATXN3 (P54252 whole entry): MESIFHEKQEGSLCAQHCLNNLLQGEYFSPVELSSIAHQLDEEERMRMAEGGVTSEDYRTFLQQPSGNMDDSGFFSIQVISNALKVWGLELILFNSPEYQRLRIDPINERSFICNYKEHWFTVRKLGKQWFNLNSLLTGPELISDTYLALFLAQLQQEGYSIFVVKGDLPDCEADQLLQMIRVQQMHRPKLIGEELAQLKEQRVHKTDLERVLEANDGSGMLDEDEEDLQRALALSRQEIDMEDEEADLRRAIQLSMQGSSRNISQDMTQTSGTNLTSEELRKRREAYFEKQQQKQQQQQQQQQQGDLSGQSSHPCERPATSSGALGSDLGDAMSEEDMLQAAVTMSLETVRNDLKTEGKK

CN(CCc1ncc(Br)cn1)C(=O)CCl.Cl
inactive: ALG13 -0.0179 | ATXN3 -0.617 | BAP1 -0.611 | EIF3F -0.295 | EIF3H 0.145 | FAM105A 0.245 | OTUB1 0.000215 | OTUD4 -0.616 | OTUD5 -0.588
